# Data from PubChem BioAssay AID2499 (National Center for Advancing Translational Sciences (NCATS), 2010).
# Inconclusive results are not listed. The source made the active and inactive calls. Calls come from the whole dose curve; as a rule, active = well fitted inhibition curve with a large enough effect; inconclusive = small, poorly fitted or top-dose-only effect; inactive = flat fitted curve, though single readings scatter.
# Biological target: Galactokinase (Homo sapiens) (UniProt P51570)
# Test: Confirmation Assay for Inhibitors of Human Galactokinase (GALK): probe SAR
# Details: purified GALK, Kinase-Glo ATP depletion luminescence; series mostly up to 115 µM
# From the text: NIH Molecular Libraries Probe Production Centers Network [MLPCN] NIH Chemical Genomics Center [NCGC] MLPCN Grant: R03 MH085689-01 Assay Submitter (PI): Kent Lai (University of Utah School of Medicine, 50 N Mario Capecchi Drive, Salt Lake City, UT 84132) NCGC Assay Overview Inherited deficiency of galactose-1-phosphate uridyltransferase (GALT) can result in a potentially lethal disorder called Classic Galactosemia (OMIM 230400). Several lines of evidence indicate that an elevated level of galactose-1-phosphate (gal-1-p), the product of galactokinase (GALK), is a major, if not sole, pathogenic mechanism in patients with classic galactosemia. Therefore, finding inhibitors of GALK is a potential novel therapy for this inherent metabolic disease and is the long term goal of this project. Active compounds observed in the qHTS GALK assay (AID: 1868) were cherry picked and re-screened for validation. GALK (provided by Kent Lai) was assayed using ATP and D-(+)-Galactose (Sigma-Aldrich cat# G0750) as substrates. Promega Kinase-Glo Plus (cat# V3774) technology was used to detect the residual ATP following kinetic reaction. Briefly, the Kinase-Glo Plus contains Ultra-Glo [1] luciferase and D-luciferin which generates a bioluminescence signal from the remaining ATP. Kinase reactions with and without GALK were used as negative and positive controls together with Protein Tyrosine Phosphatase CD45 inhibitor (EMD Bioscience cat# 540215) which is shown to inhibit GALK activity.
# NCGC Assay Protocol Summary: Three uL/well of ATP-buffer solution (35 uM ATP, 20mM HEPES pH8.0, 5 mM MgCl2, 60 mM NaCl, 1 mM DTT, 0.01% BSA final concentration) was dispensed into 1536-well, assay plates (Greiner, solid white medium-binding plates) with Aurora Discovery BioRAPTR Flying Reagent Dispenser (FRD; Beckton-Dickenson). Compound and control solution (23 nL) was transferred to the assay plate using the Kalypsys 1536-pin tool apparatus. One uL/well GALK-galactose solution (5 nM GALK, 100 uM galactose, 20 mM HEPES pH8.0, 5 mM MgCl2, 60 mM NaCl, 1 mM DTT, 0.01% BSA final concentration) was then added using the FRD yielding a total kinase reaction volume of 4 uL/ well. After 1 hour of room temperature incubation, 4 uL Kinase-Glo Plus reagent was added for a final assay volume of 8 uL/well. Luminescence was detected with the ViewLux plate reader (Perkin Elmer, Waltham, MA) after 2 min incubation using a 1 sec exposure time and 2x binning.
# Chain of Galactokinase (Homo sapiens) (P51570 whole entry, looked up): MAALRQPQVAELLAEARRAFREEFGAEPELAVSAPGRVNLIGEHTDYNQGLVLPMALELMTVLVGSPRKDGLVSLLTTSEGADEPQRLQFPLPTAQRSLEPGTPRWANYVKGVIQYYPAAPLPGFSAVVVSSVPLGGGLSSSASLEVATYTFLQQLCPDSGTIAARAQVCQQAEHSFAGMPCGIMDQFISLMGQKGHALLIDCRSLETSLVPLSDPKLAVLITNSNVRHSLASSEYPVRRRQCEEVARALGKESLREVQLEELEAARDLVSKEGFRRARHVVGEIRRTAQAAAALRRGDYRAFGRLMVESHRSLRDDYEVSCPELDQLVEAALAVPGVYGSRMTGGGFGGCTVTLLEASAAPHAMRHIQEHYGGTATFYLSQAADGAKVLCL
row,Compound,Potency
1,CC1(C)N=C(Nc2nc3ccccc3o2)NC2=C1C(=O)CCC2,47.3 µM (active)
2,O=C1CCCC2=C1C1(CCC1)N=C(Nc1nc3ccccc3o1)N2,18.8 µM (active)
3,CC1(C)CC(=O)C2=C(C1)NC(Nc1nc3ccccc3o1)=NC2c1ccccc1Cl (centres undefined),8.41 µM (active)
4,O=C1CCCC2=C1C1(CCCC1)N=C(Nc1nc3ccccc3n1Cc1ccccc1)N2,inactive
5,O=C1CCCC2=C1C(c1ccccc1Cl)N=C(Nc1nc3ccccc3o1)N2 (centres undefined),0.595 µM (active)
6,Cn1c(NC2=NC3(CCCC3)C3=C(CCCC3=O)N2)nc2ccccc21,inactive
7,O=C1CCCC2=C1C1(CCCCC1)N=C(Nc1nc3ccccc3o1)N2,13.3 µM (active)
8,O=C1CCCC2=C1C1(CCSC1)N=C(Nc1nc3ccccc3o1)N2 (centres undefined),2.66 µM (active)
9,CCC1CCC2(C1)N=C(Nc1nc3ccccc3o1)NC1=C2C(=O)CCC1 (centres undefined),inactive
10,COc1cccc(C2N=C(Nc3nc4ccccc4o3)NC3=C2C(=O)CC(C)(C)C3)c1 (centres undefined),37.5 µM (active)
11,O=C1CCC2=C1C(c1ccccc1Cl)N=C(Nc1nc3ccccc3o1)N2 (centres undefined),11.9 µM (active)
12,O=C1CCC2=C1C1(CCCC1)N=C(Nc1nc3ccccc3o1)N2,11.9 µM (active)
13,CC1CCC2(C1)N=C(Nc1nc3ccccc3o1)NC1=C2C(=O)CCC1 (centres undefined),11.9 µM (active)
14,O=C1CCCC2=C1C1(CCCC1)N=C(Nc1nc3cc(Cl)ccc3o1)N2,6.68 µM (active)
15,CC1(C)CC(=O)C2=C(C1)NC(Nc1nc3ccccc3o1)=NC2c1cccc(O)c1 (centres undefined),21.1 µM (active)
16,Cc1nc(Nc2nc3ccccc3o2)nc2c1C(=O)CC(C)(C)C2,inactive
17,COc1ccc(C2N=C(Nc3nc4ccccc4o3)NC3=C2C(=O)CC(C)(C)C3)cc1 (centres undefined),inactive
18,O=C1CCCC2=C1C1(CCCC1)N=C(Nc1nc3cc4ccccc4cc3o1)N2,inactive
19,O=C1CCCC2=C1C(c1ccc(Cl)cc1)N=C(Nc1nc3ccccc3o1)N2 (centres undefined),inactive
20,Cc1ccc(C2N=C(Nc3nc4ccccc4o3)NC3=C2C(=O)CC(C)(C)C3)cc1 (centres undefined),inactive
21,Cc1ccc2oc(NC3=NC4(CCCC4)C4=C(CCCC4=O)N3)nc2c1,5.95 µM (active)
22,O=C1CC(c2ccccc2)CC2=C1C1(CCCCC1)N=C(Nc1nc3ccccc3o1)N2 (centres undefined),inactive
23,CC1(C)CC(=O)C2=C(C1)NC(Nc1nc3ccccc3o1)=NC2c1cccc(F)c1 (centres undefined),inactive
24,CC1(C)CC(=O)C2=C(C1)NC(Nc1nc3ccccc3o1)=NC21CCCC1,6.68 µM (active)
25,O=C1CCCC2=C1C1(CCSCC1)N=C(Nc1nc3ccccc3o1)N2,1.06 µM (active)
26,O=C1CCCC2=C1[C@@]1(CCC(c3ccccc3)C1)N=C(Nc1nc3ccccc3o1)N2 (some centres undefined),inactive
27,O=C1CCCC2=C1C1(CCS(=O)(=O)C1)N=C(Nc1nc3ccccc3o1)N2 (centres undefined),6.68 µM (active)
28,COc1ccccc1C1N=C(Nc2nc3ccccc3o2)NC2=C1C(=O)CC(C)(C)C2 (centres undefined),inactive
29,O=C1CCCC2=C1C1(CCCC1)N=C(Nc1nc3cc(Br)ccc3o1)N2,7.49 µM (active)
